# Measurements: PubChem BioAssay AID1159580 (chemical genetic matrix, 2015)
# Hit rate of the full screen: of about 5,500 compounds, about 2,000 (36%) were called active. Roughly 18% stayed inconclusive and do not appear here. This is one part of the list. Unmarked numbers belong to inactive results. Rule as the data show it: active = normalized growth mostly below about 0.91 (no sharp cut-off); inconclusive = no clear call, values can overlap the other calls; inactive = mostly above about 0.92.
# Experiment: chemical genetic growth profiling, strain panel (AID 1159580);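 also: tested at 20 µM; growth read once vehicle control cultures reached saturation at 30 °C; 1 = growth at the plate median or of vehicle wells; lower values mean less growth of the strain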
# Settings: growth OD
# [1] = S. cerevisiae deletion strains, locus YAL013W, strain DEP1, stronger effect = lower value
# [2] = S. cerevisiae deletion strains, locus YBR229C, strain ROT2, stronger effect = lower value
# [3] = S. cerevisiae deletion strains, locus YDL101C, strain DUN1, stronger effect = lower value
# [4] = S. cerevisiae deletion strains, locus YDR150W, strain NUM1, stronger effect = lower value
# [5] = S. cerevisiae deletion strains, locus YEL061C, strain CIN8, stronger effect = lower value
# [6] = S. cerevisiae deletion strains, locus YGR078C, strain PAC10, stronger effect = lower value
# [7] = S. cerevisiae deletion strains, locus YHR030C, strain SLT2, stronger effect = lower value
# [8] = S. cerevisiae deletion strains, locus YHR087W, strain rtc3, stronger effect = lower value
# [9] = S. cerevisiae deletion strains, locus YJR043C, strain POL32, stronger effect = lower value
# [10] = S. cerevisiae deletion strains, locus YJR075W, strain HOC1, stronger effect = lower value
# [11] = S. cerevisiae deletion strains, locus YLR039C, strain RIC1, stronger effect = lower value
# [12] = S. cerevisiae deletion strains, locus YLR058C, strain SHM2 (second series), stronger effect = lower value
# [13] = S. cerevisiae deletion strains, locus YLR085C, strain ARP6, stronger effect = lower value
# [14] = S. cerevisiae deletion strains, locus YLR262C, strain YPT6, stronger effect = lower value
# [15] = S. cerevisiae deletion strains, locus YML094W, strain GIM5, stronger effect = lower value
# [16] = S. cerevisiae deletion strains, locus YMR219W, strain ESC1, stronger effect = lower value
# [17] = S. cerevisiae deletion strains, locus YMR263W, strain SAP30, stronger effect = lower value
# [18] = S. cerevisiae deletion strains, locus YNL153C, strain GIM3, stronger effect = lower value
# [19] = S. cerevisiae deletion strains, locus YNL298W, strain CLA4 (second series), stronger effect = lower value
# [20] = S. cerevisiae deletion strains, locus YNL322C, strain KRE1, stronger effect = lower value
# [21] = S. cerevisiae deletion strains, locus YNR030W, strain Alg12, stronger effect = lower value
# [22] = S. cerevisiae deletion strains, locus YPL055C, strain LGE1, stronger effect = lower value
# [23] = S. cerevisiae deletion strains, locus YPL241C, strain CIN2, stronger effect = lower value
# [24] = S. cerevisiae deletion strains, locus YPR135W, strain CTF4, stronger effect = lower value
# [25] = S. cerevisiae strains, strain wild type, stronger effect = lower value
smiles,measurement,setting,value
CC(=O)/C(=C\N(C)C)Sc1ccc(Cl)cc1,normalized growth,[1],0.883 (active)
same,normalized growth,[2],0.82 (active)
same,normalized growth,"S. cerevisiae deletion strains, locus YCL061C, strain MRC1, stronger effect = lower value",0.838 (active)
same,normalized growth,[3],0.897 (active)
same,normalized growth,"S. cerevisiae deletion strains, locus YDL134C, strain PPH21, stronger effect = lower value",0.976
same,normalized growth,[4],0.859
same,normalized growth,[5],0.989
same,normalized growth,[6],0.817 (active)
same,normalized growth,[7],1.02
same,normalized growth,[8],0.832 (active)
same,normalized growth,[9],0.888 (active)
same,normalized growth,[10],0.776 (active)
same,normalized growth,[11],0.876
same,normalized growth,[12],0.817 (active)
same,normalized growth,[13],1.12
same,normalized growth,[14],0.873
same,normalized growth,[15],1.07
same,normalized growth,[16],0.86 (active)
same,normalized growth,[17],0.839 (active)
same,normalized growth,[18],0.793 (active)
same,normalized growth,[19],1.03
same,normalized growth,[20],0.819 (active)
same,normalized growth,[21],1.03
same,normalized growth,"S. cerevisiae deletion strains, locus YOL006C, strain TOP1, stronger effect = lower value",1.09
same,normalized growth,[22],0.933
same,normalized growth,[23],0.937
same,normalized growth,[24],1.29
same,normalized growth,[25],0.975
CC(=O)/C(=C\N(C)C)Sc1nnc(C(F)(F)F)n1C,normalized growth,[1],1.06
same,normalized growth,[2],1.03
same,normalized growth,[3],0.968
same,normalized growth,[4],1.02
same,normalized growth,[5],1.01
same,normalized growth,[6],1.01
same,normalized growth,[7],1.06
same,normalized growth,[8],1.04
same,normalized growth,"S. cerevisiae deletion strains, locus YJL187C, strain SWE1, stronger effect = lower value",0.998
same,normalized growth,[9],1.01
same,normalized growth,[10],0.987
same,normalized growth,"S. cerevisiae deletion strains, locus YKL190W, strain CNB1, stronger effect = lower value",0.993
same,normalized growth,[11],1.05
same,normalized growth,[12],1
same,normalized growth,[13],1.16
same,normalized growth,[14],1.01
same,normalized growth,[15],1.06
same,normalized growth,[16],1.02
same,normalized growth,[17],1.01
same,normalized growth,"S. cerevisiae deletion strains, locus YNL128W, strain TEP1, stronger effect = lower value",1.01
same,normalized growth,[18],1.02
same,normalized growth,[19],1.03
same,normalized growth,[20],1
same,normalized growth,[21],1.02
same,normalized growth,[22],1.09
same,normalized growth,[23],1.1
same,normalized growth,[24],1.21
same,normalized growth,[25],1.01
Cc1c(NCN2C(=O)CCC2=O)cc2c(c1[N+](=O)[O-])C(C)(C)CC2(C)C,normalized growth,"S. cerevisiae deletion strains, locus YAR019C, strain CDC15, stronger effect = lower value",0.963
same,normalized growth,"S. cerevisiae deletion strains, locus YBL105C, strain PKC1, stronger effect = lower value",0.962
same,normalized growth,"S. cerevisiae deletion strains, locus YBR135W, strain CKS1, stronger effect = lower value",0.967
same,normalized growth,"S. cerevisiae deletion strains, locus YBR136W, strain MEC1, stronger effect = lower value",0.959
same,normalized growth,"S. cerevisiae deletion strains, locus YBR160W, strain CDC28, stronger effect = lower value",0.967
same,normalized growth,"S. cerevisiae deletion strains, locus YDL017W, strain CDC7, stronger effect = lower value",0.961
same,normalized growth,"S. cerevisiae deletion strains, locus YDL028C, strain MPS1, stronger effect = lower value",0.962
same,normalized growth,[3],0.942
same,normalized growth,"S. cerevisiae deletion strains, locus YDL108W, strain KIN28, stronger effect = lower value",0.965
same,normalized growth,"S. cerevisiae deletion strains, locus YDL132W, strain cdc53, stronger effect = lower value",0.948
same,normalized growth,"S. cerevisiae deletion strains, locus YDL214C, strain PRR2, stronger effect = lower value",0.925
same,normalized growth,"S. cerevisiae deletion strains, locus YDR052C, strain DBF4, stronger effect = lower value",0.956
same,normalized growth,"S. cerevisiae deletion strains, locus YDR054C, strain cdc34, stronger effect = lower value",0.958
same,normalized growth,"S. cerevisiae deletion strains, locus YDR226W, strain ADK1, stronger effect = lower value",0.955
same,normalized growth,"S. cerevisiae deletion strains, locus YDR477W, strain SNF1, stronger effect = lower value",0.913
same,normalized growth,"S. cerevisiae deletion strains, locus YER123W, strain YCK3, stronger effect = lower value",0.9
same,normalized growth,"S. cerevisiae deletion strains, locus YER133W, strain GLC7, stronger effect = lower value",0.879
same,normalized growth,"S. cerevisiae deletion strains, locus YFL009W, strain cdc4, stronger effect = lower value",0.957
same,normalized growth,"S. cerevisiae deletion strains, locus YFL029C, strain CAK1, stronger effect = lower value",0.95
same,normalized growth,"S. cerevisiae deletion strains, locus YFR003C, strain YPI1, stronger effect = lower value",0.961
same,normalized growth,"S. cerevisiae deletion strains, locus YFR019W, strain FAB1, stronger effect = lower value",0.952
same,normalized growth,"S. cerevisiae deletion strains, locus YFR028C, strain CDC14, stronger effect = lower value",0.956
same,normalized growth,"S. cerevisiae deletion strains, locus YGR040W, strain KSS1, stronger effect = lower value",0.912
same,normalized growth,"S. cerevisiae deletion strains, locus YGR052W, strain FMP48, stronger effect = lower value",0.933
same,normalized growth,"S. cerevisiae deletion strains, locus YGR092W, strain DBF2, stronger effect = lower value",0.931
same,normalized growth,[7],0.909
same,normalized growth,"S. cerevisiae deletion strains, locus YHR079C, strain IRE1, stronger effect = lower value",0.894
same,normalized growth,"S. cerevisiae deletion strains, locus YHR082C, strain KSP1, stronger effect = lower value",0.993
same,normalized growth,"S. cerevisiae deletion strains, locus YHR205W, strain SCH9, stronger effect = lower value",0.904
same,normalized growth,"S. cerevisiae deletion strains, locus YIL147C, strain SLN1, stronger effect = lower value",0.963
same,normalized growth,"S. cerevisiae deletion strains, locus YJL095W, strain BCK1, stronger effect = lower value",0.839
same,normalized growth,"S. cerevisiae deletion strains, locus YJL128C, strain PBS2, stronger effect = lower value",0.901
same,normalized growth,"S. cerevisiae deletion strains, locus YJL157C, strain FAR1, stronger effect = lower value",0.92
same,normalized growth,"S. cerevisiae deletion strains, locus YJR016C, strain ILV3, stronger effect = lower value",0.96
same,normalized growth,"S. cerevisiae deletion strains, locus YJR066W, strain TOR1 (second series), stronger effect = lower value",0.861
same,normalized growth,"S. cerevisiae deletion strains, locus YJR066W, strain TOR1, stronger effect = lower value",1.03
same,normalized growth,"S. cerevisiae deletion strains, locus YKL048C, strain ELM1, stronger effect = lower value",0.928
same,normalized growth,"S. cerevisiae deletion strains, locus YKL067W, strain YNK1, stronger effect = lower value",0.929
same,normalized growth,"S. cerevisiae deletion strains, locus YKL101W, strain HSL1, stronger effect = lower value",0.922
same,normalized growth,"S. cerevisiae deletion strains, locus YKL193C, strain SDS22, stronger effect = lower value",0.95
same,normalized growth,"S. cerevisiae deletion strains, locus YKL203C, strain TOR2, stronger effect = lower value",0.978
same,normalized growth,"S. cerevisiae deletion strains, locus YLR113W, strain HOG1, stronger effect = lower value",0.861 (active)
same,normalized growth,"S. cerevisiae deletion strains, locus YLR133W, strain CKI1, stronger effect = lower value",0.944
same,normalized growth,"S. cerevisiae deletion strains, locus YLR403W, strain SFP1, stronger effect = lower value",0.921
same,normalized growth,"S. cerevisiae deletion strains, locus YML070W, strain DAK1, stronger effect = lower value",0.911
same,normalized growth,"S. cerevisiae deletion strains, locus YMR001C, strain CDC5, stronger effect = lower value",0.956
same,normalized growth,"S. cerevisiae deletion strains, locus YMR205C, strain PFK2 (second series), stronger effect = lower value",0.927
same,normalized growth,"S. cerevisiae deletion strains, locus YMR277W, strain FCP1, stronger effect = lower value",0.96
same,normalized growth,"S. cerevisiae deletion strains, locus YNL006W, strain LST8, stronger effect = lower value",0.954
same,normalized growth,"S. cerevisiae deletion strains, locus YNL020C, strain ARK1, stronger effect = lower value",0.932
same,normalized growth,"S. cerevisiae deletion strains, locus YNL161W, strain CBK1, stronger effect = lower value",0.95
same,normalized growth,"S. cerevisiae deletion strains, locus YNL183C, strain NPR1, stronger effect = lower value",0.977
same,normalized growth,"S. cerevisiae deletion strains, locus YNL207W, strain RIO2, stronger effect = lower value",0.965
same,normalized growth,"S. cerevisiae deletion strains, locus YNL222W, strain SSU72, stronger effect = lower value",0.959
same,normalized growth,"S. cerevisiae deletion strains, locus YNL307C, strain MCK1 (second series), stronger effect = lower value",0.94
same,normalized growth,"S. cerevisiae deletion strains, locus YOL078W, strain AVO1, stronger effect = lower value",0.952
same,normalized growth,"S. cerevisiae deletion strains, locus YOL136C, strain PFK27, stronger effect = lower value",0.914
same,normalized growth,"S. cerevisiae deletion strains, locus YOR061W, strain CKA2, stronger effect = lower value",0.945
same,normalized growth,"S. cerevisiae deletion strains, locus YOR119C, strain RIO1, stronger effect = lower value",0.951
same,normalized growth,"S. cerevisiae deletion strains, locus YOR231W, strain MKK1, stronger effect = lower value",0.943
same,normalized growth,"S. cerevisiae deletion strains, locus YOR329C, strain SCD5, stronger effect = lower value",0.961
same,normalized growth,"S. cerevisiae deletion strains, locus YPL031C, strain PHO85, stronger effect = lower value",0.899
same,normalized growth,"S. cerevisiae deletion strains, locus YPL153C, strain RAD53, stronger effect = lower value",0.905
same,normalized growth,"S. cerevisiae deletion strains, locus YPL204W, strain HRR25, stronger effect = lower value",0.891
same,normalized growth,"S. cerevisiae deletion strains, locus YPL209C, strain IPL1, stronger effect = lower value",0.957
same,normalized growth,"S. cerevisiae deletion strains, locus YPL256C, strain CLN2, stronger effect = lower value",0.87
same,normalized growth,"S. cerevisiae deletion strains, locus YPR025C, strain CCL1, stronger effect = lower value",0.952
same,normalized growth,"S. cerevisiae deletion strains, locus YPR106W, strain ISR1, stronger effect = lower value",0.949
same,normalized growth,"S. cerevisiae deletion strains, locus YPR111W, strain DBF20, stronger effect = lower value",0.943
same,normalized growth,"S. cerevisiae deletion strains, strain NNK1, stronger effect = lower value",0.937
same,normalized growth,"S. cerevisiae deletion strains, strain TSCII, stronger effect = lower value",0.953
